Source: PubChem (Paczesny and Yang Labs, IUPUI and University of Michigan)
Many of the other results were omitted from the sample, so hits are more common in it than they were.
ST2 inh: inhibitors of human ST2 (IL1RL1) binding to IL-33, primary screen, biochemical, AlphaLISA. 78,000 compounds, 2.3% hits. inhibition, % for hits at 17 µM. AlphaLISA ST2-Fc/biotin-IL-33 interaction, 1 h; in the data active = inhibition above about 30%
Target sequence (Q01638 whole entry, looked up): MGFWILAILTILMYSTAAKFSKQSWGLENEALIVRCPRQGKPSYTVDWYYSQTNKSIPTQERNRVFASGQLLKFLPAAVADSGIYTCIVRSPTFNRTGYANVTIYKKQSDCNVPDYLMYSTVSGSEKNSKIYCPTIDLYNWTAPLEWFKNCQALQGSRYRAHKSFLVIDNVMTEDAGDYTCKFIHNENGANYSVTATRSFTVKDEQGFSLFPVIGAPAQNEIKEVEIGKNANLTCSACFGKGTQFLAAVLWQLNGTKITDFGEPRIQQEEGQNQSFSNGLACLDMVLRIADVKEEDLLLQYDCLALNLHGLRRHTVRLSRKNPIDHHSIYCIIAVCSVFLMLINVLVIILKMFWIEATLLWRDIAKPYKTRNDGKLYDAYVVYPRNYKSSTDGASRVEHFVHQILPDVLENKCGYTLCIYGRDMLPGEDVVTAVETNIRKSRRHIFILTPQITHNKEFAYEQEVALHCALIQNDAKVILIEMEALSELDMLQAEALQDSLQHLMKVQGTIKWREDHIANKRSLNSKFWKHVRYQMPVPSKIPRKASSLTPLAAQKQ
* marks the source's active call; other numbers are inactive results; i = inactive.

SMILES | ST2 inh
O=C(CSc1nnc2c(n1)[nH]c1ccccc12)NCCc1ccccc1 | i
COCCNC(=O)[C@@H](C)[C@@H]1CC[C@@]2(C)CC[C@H](NC(=O)c3ccccc3)[C@@H](C)[C@@H]2[C@H]1O | i
COC(=O)c1c(NC(=O)c2sc3ccccc3c2Cl)sc2c1CCN(C)C2 | 37%*
Cc1ccccc1C(=O)NCCSCc1ccccc1Cl | i
O=C(O)c1ccc(N=Cc2cc(Br)cc(Cl)c2O)cc1 | i
O=C1NC(=O)/C(=C\c2ccc(Cl)cc2Cl)S1 | 31%*
Oc1c(C=NCc2ccc(Cl)cc2Cl)[nH]c2ccc(Br)c(Cl)c12 | i
CCOC(=O)C1(Cc2cccc(OC)c2)CCN(Cc2cnc(N(C)C)s2)CC1 | i
O=C(Cc1cccs1)Nc1c(C(=O)Nc2ccccc2F)oc2ccccc12 | i
CC(C)OCCCNC(=O)CN1C(=O)/C(=C\c2ccc(C(F)(F)F)cc2)Sc2ccccc21 | i
O=c1oc2ccc(Cl)cc2c2c1SC(C(F)(F)F)C2 (configuration not stated) | i
COc1cc([N+](=O)[O-])cc(CN2CCN(c3cc(C)ccc3C)CC2)c1O | 41%*
COc1ccc(Cl)cc1NS(=O)(=O)c1ccc2[nH]c(=O)c(=O)[nH]c2c1 | i
CCc1ccc(NC(=O)c2noc3c2CC(C(C)(C)C)CC3)cc1 (configuration not stated) | 53%*
COc1ccc(CNC(=O)c2cc3cc4ccc(OC)cc4nc3s2)cc1 | 38%*
CC(C)(CC(=O)O)CC(=O)N1Cc2[nH]cnc2C[C@H]1c1nc(-c2ccc3c(c2)OCO3)no1 | i
COc1ccc2oc(C(=O)c3ccccc3)c(N)c2c1 | 35%*
Cc1cc(Nc2ccc(O)cc2)n2c(nc3ccccc32)c1C#N | 33%*
Cc1ccc(Nc2ncnc3c2cnn3-c2ccccc2)cc1Cl | i
Nc1nc(COc2ccccc2Cl)nc(N2CCOCC2)n1 | i
CN1C(=O)C(CC(=O)NCCn2cccn2)(Cc2ccccc2)c2ccccc21 (configuration not stated) | i
Cc1ccc(N2C(=O)C3C(C2=O)[C@H]2C=C[C@@H]3CC2)cc1Cl (some centres not stated) | i
CCCCOc1ccc(/C=c2\sc3nc(=O)c(C)nn3c2=O)cc1OC | i
COc1cccc(N2CCN(C3CCC(C)C3)CC2)c1 (configuration not stated) | 31%*
CCOc1ccc(NC(=O)Cc2ccccc2)cc1 | i
SMILES | ST2 inh
NC(=O)c1ccc(NS(=O)(=O)c2cccs2)cc1 | i
COc1ccc(-c2noc([C@@H]3C[C@@H](O)CN3Cc3ccc(C(=O)O)cc3)n2)cc1 | i
COCCCNC(=O)CN1C(=O)/C(=C\c2ccc(C(F)(F)F)cc2)Sc2ccccc21 | i
O=C(N=c1scc(-c2ccc(Cl)cc2)n1Cc1ccco1)c1ccccc1 | i
O=C(O[C@@H]1Cc2c(O)cc(O)cc2O[C@@H]1c1cc(O)c(O)c(O)c1)c1cc(O)c(O)c(O)c1 | 31%*
COc1ccc(NC(=O)c2noc3c2CCc2cc(OC)ccc2-3)cc1 | i
COc1cc(OC)cc(N2C(=O)[C@@H]3C[C@@H](NC(=O)c4cccn4C)CCN3C2=O)c1 | i
COc1ccc(-n2nc(C(=O)N3CCCCC3C)c3c4ccccc4n(C)c3c2=O)cc1Cl (configuration not stated) | 97%*
COc1ccc(Cl)cc1NS(=O)(=O)c1cccnc1 | i
CN(C)c1ccc(CN2CCc3ccccc3C2)cc1 | 31%*
CCc1ccc(CN(C)C(=O)c2nc3nc(C)cc(C)n3n2)nc1 | i
N#C/C(=C/C=C/c1ccccc1)c1nc(-c2cccs2)cs1 | 60%*
O=C(c1ccccc1[N+](=O)[O-])N1CCCCC1 | i
O=[N+]([O-])c1cccc(CN2CCCCC2CCO)c1 (configuration not stated) | i
COc1cc(C(Nc2cccc(C)n2)c2ccc3ccc(C)nc3c2O)ccc1O (configuration not stated) | i
O=C(Nc1ccccc1[N+](=O)[O-])C1=NN=CC1[N+](=O)[O-] (configuration not stated) | i
COc1ccccc1NC1=CC(=NS(=O)(=O)c2ccc(F)cc2)c2ccccc2C1=O | 95%*
O=C1CCC(C(=O)N2CCN(CC3CCCC3)CC2)CN1Cc1ccc(Cl)cc1 (configuration not stated) | i
COc1ccc(C(=O)C2CCCN(C(=O)c3cccc(-c4ccccc4)c3)C2)cc1OC (configuration not stated) | i
CN1CCc2[nH]c3c(Cl)cccc3c2C1 | i
O=C(CSc1ccccc1)NC1CCCN(C2Cc3ccccc3C2)C1 (configuration not stated) | i
COc1ccc(N=Cc2cc(Br)cc(Cl)c2O)cc1 | i
Cc1ccccc1SC1CCN(C(=O)c2cn(C3CCCCCC3)nn2)CC1 | i
NC(=O)[C@H](Cc1cccs1)NC(=O)C1=C[C@@H](NC(=O)c2ccc(F)c(Cl)c2)[C@@H](O)[C@H](O)C1 | i
CN1CCN(C(=O)c2ccc3c(c2)CCO3)CC1=O | i
SMILES | ST2 inh
Cc1cc(C)c(NC(=O)COc2ccc(C)c(C)c2)c(C)c1 | i
COc1ccc(NS(=O)(=O)c2ccc(NC(=O)COc3ccccc3)cc2)cc1 | i
O=C1C(=Cc2ccc(-c3ccc([N+](=O)[O-])cc3Cl)o2)C(=O)c2ccccc21 | i
O=[N+]([O-])c1ccc(O)c(C=Nc2ccc(-c3nc4ncccc4o3)cc2)c1 | i
COc1ccccc1NC(=O)c1ccc(OC)c(OC)c1 | i
Cn1c(=O)c2c(ncn2CC(=O)NCc2ccc3c(c2)OCO3)n(C)c1=O | i
COc1ccccc1C1C(C(=O)OC2CCCCC2)=C(C)Nc2nnnn21 (configuration not stated) | i
COc1ccccc1-c1cccc(C(=O)NCCN2CCOC2=O)c1 | 31%*
CCCc1cc(NCCCCO)n2c(nc3ccccc32)c1C#N | i
CCc1ccc(C2CC(c3ccc(CC)cc3)n3ncnc3N2)cc1 (configuration not stated) | i
Cc1c(C(=O)N2CCC(O)(CN(C)C)C2)n(C)c2c(C)cccc12 (configuration not stated) | i
CC1=C(C(=O)OCc2ccccc2)C(c2c(F)cccc2Cl)n2ncnc2N1 (configuration not stated) | i
C=CCc1ccccc1OCCN(C)C(=O)c1cnccc1C | i
Cn1cnnc1Sc1ccc(-c2nccn2C2CCCCCC2)o1 | i
Oc1oc(-c2ccc(Br)cc2)nc1C=Nc1ccccn1 | i
CC(C)NC(=O)CN1CCN(C(=O)c2ccc3nc(C4CCCCC4)oc3c2)CC1 | i
CC(=O)c1ccc(NC(=O)Cc2ccccc2)cc1 | i
CC(C)(C)c1ccc(OC(=O)c2cc3ccccc3oc2=O)cc1 | i
CCN(C(=O)CS(=O)(=O)c1cccc2nsnc12)c1ccc(C)c(C)c1 | i
N#C/C(=C/c1cn(Cc2ccc(Cl)cc2Cl)c2ccccc12)C(=O)NCC1CCCO1 (configuration not stated) | 32%*
O=C1CCCC2=C1C(c1ccc3c(c1)OCO3)c1c(nc(SCc3ccccc3)[nH]c1=O)N2 (configuration not stated) | i
Cc1c(CCCN)c2ccccc2n1-c1ccccc1 | 34%*
COc1cc(-c2nc3sc4c(c3c(=O)[nH]2)CCCC4)ccc1O | i
CCOc1ccc(NC(=O)c2cc(OC)cc(OC)c2)c([N+](=O)[O-])c1 | i
CC1(C)C(=O)OC(c2ccccc2[N+](=O)[O-])C(C)(C)C1=O (configuration not stated) | i
O=C(c1ccco1)N1CCN(Cc2cccn2-c2ncccn2)CC1 | i
CC1(C)CC(=O)C2=C(C1)OC1=C(C(=O)CC(C)(C)C1)C2c1ccc(OCc2ccccc2)cc1 | i
Cc1ccc(-n2[nH]c(=O)c(C=c3c(C)c(C#N)c4nc5ccccc5n4c3=O)c2O)cc1Cl | i
CC(O)c1cccc(-c2cc(NC3CCNCC3)nc3[nH]ccc23)n1 (configuration not stated) | 46%*
